# PubChem BioAssay
# The source made the active and inactive calls.
# Legend:
# [1] = tested on: Plasmodium falciparum Sir2 (PF13_0152, Sir2A); assay: pfSir2 binders on small-molecule microarrays, primary screen, biochemical, small-molecule microarray, 635 nm fluorescence (AID 1098); conditions: small-molecule microarray binding, fluorescence 635 nm; higher = more signal;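 note: score merges spot fluorescence intensity with its signal-to-noise ratio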
# [2] = small-molecule microarray binders of probe aDKK1, primary screen, biochemical, biotinylated probe, 635/667 nm fluorescence (AID 1099); conditions: higher = more signal;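 note: score merges 667nm spot fluorescence with signal to noise across triplicate slides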
# [3] = small-molecule microarray binders of probe aCHRDL2, primary screen, biochemical, biotinylated probe, 635/667 nm fluorescence (AID 1100); conditions: higher = more signal
# [4] = splicing luciferase reporter signal modulators, primary screen, spliceosome inhibition project, cell-based, HEK293, splice +/- reporter (AID 1101); conditions: luminescence, 24 h, higher = more signal, called active from +8 up or from −8 down;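 note: HEK293 cells carrying a splicing-competent luciferase reporter gene; test concentration not given here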
# [5] = molecular target: Fibroblast growth factor 10 (Homo sapiens) (UniProt O15520); assay: FGF10 binders on small-molecule microarrays, primary screen, biochemical, small-molecule microarray, 635 nm fluorescence (AID 1102); conditions: FGF10 binding, fluorescence 635 nm, higher = more signal
# Chain of Fibroblast growth factor 10 (Homo sapiens) (O15520 whole entry, looked up): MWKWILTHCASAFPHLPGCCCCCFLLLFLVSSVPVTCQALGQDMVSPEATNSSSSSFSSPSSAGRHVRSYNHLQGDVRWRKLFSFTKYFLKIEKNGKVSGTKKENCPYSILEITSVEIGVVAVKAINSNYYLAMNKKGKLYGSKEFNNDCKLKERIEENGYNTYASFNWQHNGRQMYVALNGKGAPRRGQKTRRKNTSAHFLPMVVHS
# [6] = tested on: glycogen synthase kinase-3 (GSK3A per assay name; protocol says GSK3B); assay: GSK3 binders on small-molecule microarrays, primary screen, biochemical, small-molecule microarray, 635 nm fluorescence, GSK3A (AID 1103); conditions: small-molecule microarray binding, fluorescence 635 nm; higher = more signal; note: the record names both GSK3A and GSK3B
# [7] = molecular target: Epidermal growth factor receptor (Homo sapiens) (UniProt P00533); assay: EGFR binders on small-molecule microarrays, primary screen, biochemical, small-molecule microarray, 635 nm fluorescence (AID 1104); conditions: EGFR binding, higher = more signal;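 note: score merges 667 nm emission intensity with spot signal to noise over triplicate slides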
# Chain of Epidermal growth factor receptor (Homo sapiens) (P00533 whole entry, looked up): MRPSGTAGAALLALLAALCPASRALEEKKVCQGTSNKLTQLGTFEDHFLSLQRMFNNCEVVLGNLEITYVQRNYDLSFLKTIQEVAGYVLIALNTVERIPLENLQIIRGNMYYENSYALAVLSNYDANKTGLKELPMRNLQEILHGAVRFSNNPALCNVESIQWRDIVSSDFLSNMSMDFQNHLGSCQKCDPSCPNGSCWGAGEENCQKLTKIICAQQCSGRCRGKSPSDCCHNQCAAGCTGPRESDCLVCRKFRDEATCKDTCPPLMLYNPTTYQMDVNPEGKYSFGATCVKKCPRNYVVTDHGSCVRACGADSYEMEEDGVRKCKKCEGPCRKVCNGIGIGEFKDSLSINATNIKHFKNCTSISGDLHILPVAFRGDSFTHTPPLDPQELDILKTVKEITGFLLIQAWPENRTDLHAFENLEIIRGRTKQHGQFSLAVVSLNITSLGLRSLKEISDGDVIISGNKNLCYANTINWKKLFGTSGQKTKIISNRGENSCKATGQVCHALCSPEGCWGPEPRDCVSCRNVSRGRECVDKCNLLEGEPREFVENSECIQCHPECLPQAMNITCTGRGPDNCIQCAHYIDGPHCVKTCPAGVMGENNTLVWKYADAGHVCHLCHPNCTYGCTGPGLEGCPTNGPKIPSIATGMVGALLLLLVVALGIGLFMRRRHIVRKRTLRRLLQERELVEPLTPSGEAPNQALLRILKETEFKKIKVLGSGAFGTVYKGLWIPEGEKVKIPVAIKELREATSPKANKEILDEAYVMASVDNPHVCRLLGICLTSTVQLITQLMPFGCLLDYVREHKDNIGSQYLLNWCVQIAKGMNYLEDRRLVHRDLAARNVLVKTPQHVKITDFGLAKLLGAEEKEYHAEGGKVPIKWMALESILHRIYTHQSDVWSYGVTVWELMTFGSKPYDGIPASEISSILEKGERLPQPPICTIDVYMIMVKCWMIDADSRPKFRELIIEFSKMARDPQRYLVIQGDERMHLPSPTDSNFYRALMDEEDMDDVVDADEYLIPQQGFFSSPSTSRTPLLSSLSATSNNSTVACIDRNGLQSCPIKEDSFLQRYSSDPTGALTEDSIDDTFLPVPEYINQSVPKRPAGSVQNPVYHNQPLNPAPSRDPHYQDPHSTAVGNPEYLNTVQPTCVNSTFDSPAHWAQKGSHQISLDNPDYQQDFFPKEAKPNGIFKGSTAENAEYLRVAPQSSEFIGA
# [8] = molecular target: Follistatin-related protein 3 (Homo sapiens) (UniProt O95633); assay: FSTL3 binders on small-molecule microarrays, primary screen, biochemical, small-molecule microarray, 635 nm fluorescence (AID 1105); conditions: FSTL3 binding, higher = more signal;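 note: score merges emission near 667 nm and signal to noise per printed spot across three slides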
# Chain of Follistatin-related protein 3 (Homo sapiens) (O95633 whole entry, looked up): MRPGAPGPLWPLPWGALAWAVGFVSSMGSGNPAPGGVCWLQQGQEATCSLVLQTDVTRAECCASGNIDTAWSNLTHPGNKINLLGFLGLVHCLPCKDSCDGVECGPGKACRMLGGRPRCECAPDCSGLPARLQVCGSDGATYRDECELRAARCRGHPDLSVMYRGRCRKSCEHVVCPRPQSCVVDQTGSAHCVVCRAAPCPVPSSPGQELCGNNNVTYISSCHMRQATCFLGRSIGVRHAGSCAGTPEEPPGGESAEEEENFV
# [9] = molecular target: Dickkopf-related protein 1 (Homo sapiens) (UniProt O94907); assay: DKK1 binders on small-molecule microarrays, primary screen, biochemical, small-molecule microarray, 635 nm fluorescence scan (AID 1106); conditions: DKK1 binding, higher = more signal;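 note: score merges emission near 667 nm with signal to noise over three replicate slides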
# Chain of Dickkopf-related protein 1 (Homo sapiens) (O94907 whole entry, looked up): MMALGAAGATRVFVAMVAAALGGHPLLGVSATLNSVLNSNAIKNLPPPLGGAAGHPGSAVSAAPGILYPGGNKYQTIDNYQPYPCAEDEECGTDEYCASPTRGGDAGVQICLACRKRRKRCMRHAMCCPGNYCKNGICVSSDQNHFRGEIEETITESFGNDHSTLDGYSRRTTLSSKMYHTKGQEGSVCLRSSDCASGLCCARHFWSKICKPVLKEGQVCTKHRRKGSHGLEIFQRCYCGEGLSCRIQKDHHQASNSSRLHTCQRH
# [10] = tested on: Inhibin beta A chain (activin A); assay: INHBA (activin A) binders on microarrays, primary screen, biochemical, small-molecule microarray, 635 nm fluorescence scan (AID 1107); conditions: small-molecule microarray binding, higher = more signal;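 note: mouse activin A protein probed at 4.33 µg/mL on printed slides; score merges bound-protein fluorescence near 667 nm with spot signal-to-noise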
# [11] = tested on: Human papillomavirus type 1a protein E7 (residues 44-93); assay: HPV1a E7 fragment binders on microarrays, primary screen, biochemical, small-molecule microarray, residues 44-93, 635 nm fluorescence (AID 1108); conditions: small-molecule microarray binding, fluorescence 635 nm; higher = more signal;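 note: E7 fragment applied at 1 µg/mL in TBST for 1 h at 4 C; score combines spot fluorescence with its signal to noise ratio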
# [12] = modulators of HCV replicon luciferase signal, primary screen, HCV replication inhibitor project, Huh7 cells, luciferase reporter (AID 1109); conditions: 48 h, higher = more signal;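 note: huh7 hepatoma cells harbouring a luciferase neomycin HCV replicon reporter; luciferase luminescence as measure of HCV replicon replication; test concentration not given here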
# [13] = molecular target: Left-right determination factor 2 (Homo sapiens) (UniProt O00292); assay: LEFTY2 binders on small-molecule microarrays, primary screen, biochemical, small-molecule microarray, 635 nm fluorescence scan (AID 1110); conditions: LEFTY2 binding, higher = more signal
# Chain of Left-right determination factor 2 (Homo sapiens) (O00292 whole entry, looked up): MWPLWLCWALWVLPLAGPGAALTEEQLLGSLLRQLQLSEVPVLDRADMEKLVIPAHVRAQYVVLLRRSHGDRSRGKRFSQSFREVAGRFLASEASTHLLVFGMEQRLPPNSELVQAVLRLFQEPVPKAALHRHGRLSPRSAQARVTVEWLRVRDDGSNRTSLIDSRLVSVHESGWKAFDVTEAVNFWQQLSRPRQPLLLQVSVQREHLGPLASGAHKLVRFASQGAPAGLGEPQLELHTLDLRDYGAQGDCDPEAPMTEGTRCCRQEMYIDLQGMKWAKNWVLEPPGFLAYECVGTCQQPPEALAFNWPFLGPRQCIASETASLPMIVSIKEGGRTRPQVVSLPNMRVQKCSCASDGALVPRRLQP
# [14] = molecular target: Calmodulin-1 (Homo sapiens) (UniProt P0DP23); assay: CALM1 binders on microarrays, EGTA buffer, profiling panel, biochemical, small-molecule microarray, Cy5-labelled CALM1 (AID 1111); conditions: Cy5-CALM1 binding fluorescence, higher = more signal;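 note: labelled calmodulin applied in Tris saline Tween buffer holding calcium plus EGTA and DTT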
# [15] = molecular target: Calmodulin-1 (Homo sapiens) (UniProt P0DP23); assay: calcium-bound CALM1 binders on microarrays, profiling panel, artefact control for SMM control-protein annotation, biochemical, small-molecule microarray, Cy5-labelled CALM1, plus calcium (AID 1112); conditions: Cy5-CALM1 binding fluorescence, higher = more signal;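 note: score merges spot fluorescence with signal to noise from triplicate slides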
# [16] = small-molecule microarray binders of probe aWnt5a, primary screen, biochemical, biotinylated probe, 635/667 nm fluorescence (AID 1113); conditions: higher = more signal;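 note: score merges 667 nm fluorescence intensity with signal-to-noise per printed feature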
# [17] = small-molecule microarray binders of probe aShh, primary screen, biochemical, biotinylated probe, 635/667 nm fluorescence (AID 1114); conditions: higher = more signal;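 note: probe is biotin-labelled aShh protein from a stem cell growth factor screen; measures binding of labelled protein to compounds printed on the slide; score merges feature fluorescence at 667 nm with signal-to-noise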
# [18] = small-molecule microarray binders of probe aNog, primary screen, biochemical, biotinylated probe, 635/667 nm fluorescence (AID 1115); conditions: higher = more signal;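 note: probe is biotinylated aNog protein used at 0.15 µg/mL for 1 h at 4 C; z-score combines 667 nm fluorescence of each spot with its signal to noise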
# [19] = molecular target: Torsin-1A-interacting protein 1 (Homo sapiens) (UniProt Q5JTV8); assay: LAP1 binders from COS7 cell lysate, primary screen, small-molecule microarray, 635/667 nm fluorescence (AID 1116); conditions: COS7-hLAP1 lysate binding, 635 nm fluorescence, higher = more signal
# Chain of Torsin-1A-interacting protein 1 (Homo sapiens) (Q5JTV8 whole entry, looked up): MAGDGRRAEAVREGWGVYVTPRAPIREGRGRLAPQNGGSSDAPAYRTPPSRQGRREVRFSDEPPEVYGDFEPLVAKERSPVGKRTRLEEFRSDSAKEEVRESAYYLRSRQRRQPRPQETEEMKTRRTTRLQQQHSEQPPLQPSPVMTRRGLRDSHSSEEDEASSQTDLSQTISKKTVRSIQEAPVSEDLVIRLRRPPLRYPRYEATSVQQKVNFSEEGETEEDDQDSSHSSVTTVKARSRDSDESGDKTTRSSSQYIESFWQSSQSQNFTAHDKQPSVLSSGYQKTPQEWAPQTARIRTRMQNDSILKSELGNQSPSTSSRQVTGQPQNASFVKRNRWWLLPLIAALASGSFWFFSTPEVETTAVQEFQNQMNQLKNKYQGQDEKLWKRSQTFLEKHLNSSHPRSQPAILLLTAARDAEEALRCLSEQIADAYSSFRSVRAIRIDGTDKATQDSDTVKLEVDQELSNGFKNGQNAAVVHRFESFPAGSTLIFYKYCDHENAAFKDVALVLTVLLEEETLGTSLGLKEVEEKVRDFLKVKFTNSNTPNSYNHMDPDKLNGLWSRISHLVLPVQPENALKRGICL
# [20] = molecular target: Alpha-bungarotoxin (Bungarus multicinctus) (UniProt P60615); assay: alpha-bungarotoxin binders on microarray, profiling panel, artefact control for SMM control protein annotation, biochemical, small-molecule microarray, Alexa647 label, 635/667 nm fluorescence (AID 1117); conditions: alpha-BTX-A647 binding fluorescence, higher = more signal
# Chain of Alpha-bungarotoxin (Bungarus multicinctus) (P60615 whole entry, looked up): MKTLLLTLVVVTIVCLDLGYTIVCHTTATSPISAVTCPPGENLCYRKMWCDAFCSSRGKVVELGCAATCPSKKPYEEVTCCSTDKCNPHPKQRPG
Compound,composite z-score [1],composite z-score [2],composite z-score [3],z-score [4],composite z-score [5],composite z-score [6],composite z-score [7],composite z-score [8],composite z-score [9],composite z-score [10],composite z-score [11],z-score [12],composite z-score [13],composite z-score [14],composite z-score [15],composite z-score [16],composite z-score [17],composite z-score [18],composite z-score [19],composite z-score [20]
CCCCC(O)C1C=CC2C(=O)N(C)C(=O)C2N1N1CCCCC1 (stereo not given),0.933,0.945,0.743,0.871 (inactive),0.546,-0.0038,0.229,0.574,0.0003,1.42,1.34,0.0634,0.462,0.0471,-0.665,0.0251,0.156,-0.294,0.893,1.16
COc1cc(CO)cc(I)c1O[C@H]1C=C(C(=O)NCCO)C[C@@H](NC[C@@H]2CCCO2)[C@@H]1O,0.922,-0.349,-0.204,-0.466 (inactive),0.671,0.0227,-0.0367,0.334,0.17,-0.0437,1.33,-0.695,0.187,-0.0113,-0.732,-0.096,-0.304,-0.267,1.13,0.693
NC(=O)NCC#Cc1ccc2c(c1)[C@]1(C(=O)N2)[C@H](C(=O)O)[C@H]2C(=O)O[C@H](c3ccccc3)[C@H](c3ccccc3)N2[C@@H]1c1ccc(O)cc1,0.783,1.18,1.24,0.72 (inactive),0.295,-0.576,-0.16,1.28,0.181,1.25,0.443,-0.539,-0.317,1.6,0.717,0.216,0.346,1.61,0.412,1.5
[N-]=[N+]=NCc1ccccc1[C@H]1OC(c2ccc(OCCCO)cc2)=N[C@@]1(Cc1ccccc1)C(=O)N1CCCCC1,1.14,0.344,0.574,-1.05 (inactive),1.34,1.3,0.0201,0.79,0.428,0.522,1.37,-2.55,0.198,1.23,0.0298,0.195,-0.0243,-0.768,0.249,1.43
COc1ccc(C(=O)Nc2ccc(CN3C(=O)[C@]4(O[C@H](CC(=O)N5CCC[C@H]5CO)[C@@H]([Si](C)(C)c5ccc(OC)cc5)[C@@H]4C)c4ccccc43)cc2)cc1,1.46,-0.314,0.0167,1.76 (inactive),0.679,0.573,0.352,0.683,0.545,0.0938,1.4,-3.86,0.471,0.453,-0.171,-0.0445,0.0639,0.116,1.08,0.748
Cc1ccc(/C=C/C=O)cc1,1.21,-0.051,0.44,-0.0631 (inactive),-0.0586,-0.472,-0.817,-0.955,-0.0317,0.579,0.134,0.626,-0.419,0.619,-0.524,-0.213,-0.0146,-0.299,-0.0785,0.185
COCCCNC(=O)[C@@]1(CCS(=O)(=O)c2ccccc2)N=C(c2ccc(OCCCO)cc2)O[C@H]1c1ccccc1N=[N+]=[N-],1.41,0.879,0.942,-0.0182 (inactive),1.49,0.79,-0.0333,1.25,0.267,0.796,1.48,-1.6,0.169,1.55,0.001,0.127,0.204,1.36,2.24,1.67
CCCCCCCCCCC(O)C1C=CC2C(=O)NC(=O)C2N1Nc1ccc(Cl)cc1Cl (stereo not given),-0.856,-0.214,0.935,-0.723 (inactive),-0.127,-0.535,-0.724,-0.88,-1.04,1.14,0.732,-1.26,-1.67,1.21,1.21,-0.122,-0.138,1.07,0.345,-0.133
C#CCN1[C@H](/C=C/C2CC2)[C@H](Cc2ccccc2)OC(=O)[C@@H]1Cc1ccccc1,1.16,-0.411,-0.507,0.23 (inactive),0.294,0.109,0.323,0.326,0.428,0.849,-0.306,-2.87,0.294,-0.707,-0.414,-0.164,-0.0066,-0.401,0.0223,0.106
COc1cc(CO)cc(I)c1O[C@H]1C=C(C(=O)NCCO)C[C@@H](N(C(=O)c2cc3ccccc3oc2=O)C2CCCCCC2)[C@@H]1O,1.09,-0.28,-0.302,-1.33 (inactive),0.968,-0.314,0.338,0.348,0.306,-0.0101,-0.914,-0.469,-0.0138,-0.23,-0.769,-0.096,-0.349,-0.267,0.155,-0.29
NCCCCCNC(=O)[C@H]1C[C@H]2C(=O)N3CCC[C@H]3C(=O)N2[C@H]1c1ccc(O)cc1,0.94,1.63,0.684,-0.391 (inactive),1.01,1.28,0.781,1.34,1.24,1.12,1.39,-0.0865,0.84,1.99,1.13,0.212,0.264,1.19,1.07,1.1
